Data reported in PubChem BioAssay (NCI).
The panel holds about 83,000 compounds, 20% with a hit somewhere; the sample as a whole holds those more often.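 Interpretation: 100, growth as untreated; towards 0, rising growth inhibition; 0, no net growth; 0 to -100, cell death. Compounds scoring below 10 were considered active.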 Unmarked numbers belong to inactive results. The source made the active and inactive calls.

Assays:
Experiment in all cases: NCI-60 one-dose screen, 48 h (100 = growth as untreated, 0 = no growth, -100 = all killed)
Conditions in all cases: 10 µM unless noted
[1] = tested on: NCI-H23 lung
[2] = tested on: NCI-H226 lung
[3] = tested on: NCI-H322M lung
[4] = tested on: HOP-62 NSCLC
[5] = tested on: NCI-H460 lung
[6] = tested on: HOP-92 NSCLC
[7] = tested on: NCI-H522 lung
[8] = tested on: A549/ATCC NSCLC
[9] = tested on: 786-0 renal
[10] = tested on: COLO 205 colon

Row | SMILES | growth [1] | growth [2] | growth [3] | growth [4] | growth [5] | growth [6] | growth [7] | growth [8] | growth [9] | growth [10]
1 | COc1ccc2c(c1)C1(C(=O)N2)C(C#N)=C(c2ccccc2)Nc2c1c(-c1ccccc1)nn2-c1ccccc1 (centres undefined) | 51.1% | 101% | 60.4% | 66.9% | -26.1% (active) | 55.6% | 85.9% | 36.3% | 62.4% | 60.1%
2 | CNc1cccc2c1C(=O)c1cccc(N)c1C2=O | 76.3% | 82.4% | 75.3% | 89.3% | 52.4% | 20.5% | 62.3% | 59.8% | 38% | 7.33% (active)
3 | COc1ccc(-n2cc(COc3ccc4c5ccnc(C)c5n(CC(C)C)c4c3)nn2)cc1 | 61.9% | 52.3% | 88.7% | 56.6% | 69.5% | 44.9% | 37.3% | 67.1% | 73.9% | 68.6%
4 | CCC1=C[C@H]2CN(CCc3c([nH]c4ccccc34)[C@@](C(=O)OC)(c3cc4c(cc3OC)N(C)[C@H]3[C@@](O)(C(=O)OC)[C@H](OC(C)=O)[C@]5(CC)[C@@H]6C[C@@H]6CN6CC[C@]43[C@@H]65)C2)C1 | 44% | 47.9% | 66.1% | 10.7% | 5.3% (active) | -7.42% (active) | -29% (active) | 17.7% | 12.6% | -43.5% (active)
5 | C=C1C(=O)O[C@H]2[C@H]1CC/C(COC(=O)c1c[nH]c3ccccc13)=C\CC[C@@]1(C)O[C@@H]21 | -52.9% (active) | -78.3% (active) | 16% | -43.3% (active) | 2.46% (active) | -59.7% (active) | -66.7% (active) | -7.16% (active) | -92% (active) | -53.5% (active)
6 | COc1ccc(Cl)c([N+](=O)[O-])c1 | 98.5% | 101% | 98.8% | 93.4% | 108% | 98% | 95.7% | 99.6% | 99.2% | 116%
7 | CSc1cccc(NC(=O)Nc2nc3c(C)cccc3s2)c1 | 90.2% | 83.2% | 102% | 87.4% | 97.6% | 86.6% | 77.6% | 95.1% | 96.2% | 120%
8 | NS(=O)(=O)c1ccc(-n2ncc(NC(=O)Nc3ccc(S(=O)(=O)Nc4nccs4)cc3)c2-c2ccccc2)cc1 | 106% | 104% | 106% | 94.4% | 108% | 106% | 98.4% | 98.5% | 95.6% | 108%
9 | Cc1ccc(SC2c3ccc(C)cc3Oc3nc(N)c(C#N)c(N)c32)cc1 (centres undefined) | 82.8% | 92.8% | 104% | 89.8% | 101% | 66.6% | -53.4% (active) | 101% | 91.4% | 62.8%
10 | O=C1NC(SCc2ccc(F)cc2)=N/C1=C/c1cccc(OCc2ccc(Cl)cc2)c1 | 57.6% | -7.92% (active) | 50.3% | 45.9% | 11.8% | 68% | 67.5% | 26.2% | -33.3% (active) | 55.3%
11 | Nc1ccc2c(c1)C(=O)C(=O)c1c-2nc2ccccn12 | -42.8% (active) | 13.3% | -6.65% (active) | -2.15% (active) | 0.968% (active) | -21.4% (active) | 17.5% | -45.4% (active) | 71.4% | -49.2% (active)
12 | COc1ccc(C2N(c3cc(OC)c(OC)c(OC)c3)C(=O)C2(F)F)cc1F (centres undefined) | 37.9% | 75.5% | 91.2% | 38.4% | 27.2% | 60.8% | 17.5% | 48.6% | 75.3% | 16.3%
13 | O=Cc1[nH]c(Sc2ccccc2)c2ccccc12 | 67.2% | 66.9% | 91.7% | 85.6% | 90.5% | 45.7% | 107% | 96.1% | 81.1% | 64.8%
14 | Nc1c(C(=O)Nc2cccc3ccccc23)sc2nc3c(cc12)CCCCCC3 | 47.8% | 70.6% | 48.1% | 38.8% | 11.2% | 52.9% | -37.1% (active) | 20.1% | 26.4% | -2.61% (active)
15 | C=C1C(=O)O[C@H]2[C@H]1CC/C(COC(=O)CCCCC(=O)OC/C1=C/CC[C@@]3(C)O[C@H]3[C@H]3OC(=O)C(=C)[C@@H]3CC1)=C\CC[C@@]1(C)O[C@@H]21 | 65.2% | 75.3% | 105% | 86.8% | 99.3% | 61.1% | -36.9% (active) | 94.9% | 68% | -18.9% (active)
16 | COc1ccc(C2=NN(c3ccc(S(N)(=O)=O)cc3)C(c3ccc(Cl)cc3)C2)c(O)c1 (centres undefined) | 63.7% | 84.6% | 71.6% | 90.2% | 45% | 58.6% | 48.8% | 33% | 67.1% | 69.7%
17 | O=c1c2ccccc2oc2ccc(OCCCCCCN3CCCCCC3)cc12 | 39.2% | 74.1% | 74.3% | 74.1% | 35% | 74.6% | 46% | 40.4% | 27.1% | -5.01% (active)
18 | C=CCn1c(SCC(=O)Nc2ccc(C(=O)/C=C/c3ccc(Cl)cc3)cc2)nnc1-c1cc(OC)c(OC)c(OC)c1 | 92.9% | 79.6% | 101% | 98.3% | 99.6% | 89.2% | 76.3% | 85.6% | 81% | 110%
19 | Clc1ccc2c(NCCCNC3CCCCC3)ccnc2c1 | 112% | 108% | 101% | 91.1% | 104% | 80.4% | 107% | 120% | 68.5% | 93.5%
20 | S=C(Nc1ccc(Cl)cc1)c1ccccn1 | 83% | 88.1% | 97.2% | 78.3% | 101% | 77.1% | 73.7% | 88.9% | 93.2% | 110%
21 | Cn1cc(-c2ccc3c(c2)ncn3-c2ccc(CC(=O)Nc3cc(C(C)(C)C)on3)cc2)cn1 | 30.2% | 22.2% | 8.78% (active) | 36.2% | 28.5% | – | 32.8% | 19% | 17.6% | 38.2%
22 | CCCCc1ccc(N=Nc2ccc(OCC[N+](C)(C)C)cc2)cc1 | 49.2% | 51.9% | 73.8% | 20% | 32.7% | 25.8% | 34.4% | 33.2% | 71.4% | -5.3% (active)
23 | COc1ccc2c(c1)Oc1nc(N)c(C#N)c(N)c1C2Sc1ccc(SC)cc1 (centres undefined) | 44.1% | 75.6% | 77.4% | 100% | 58% | 18.4% | -81.5% (active) | 85.7% | 8.66% (active) | -3.1% (active)
24 | COc1ccc(-c2cc(-c3nnc(SCC(=O)Nc4ccc(C(C)=O)cc4)o3)c3ccccc3n2)cc1 | 0.0219% (active) | 17.1% | 79.9% | -33.9% (active) | -54.4% (active) | -10.1% (active) | -28.7% (active) | 22.3% | -72.3% (active) | 21.7%
25 | Nc1c(C(=O)Nc2cccc3ccccc23)sc2nc3c(cc12)COCC3 | 63.1% | 98% | 82.4% | 39.9% | 31.1% | 61.1% | 26.4% | 50.9% | 38.6% | 58.7%
26 | Nc1ccc(C2=NN(C(=O)c3cc(-c4ccc(Cl)cc4)nc4ccccc34)C(c3ccc(Cl)cc3)C2)cc1 (centres undefined) | 50% | 60.1% | 45.2% | 28.8% | 17.2% | 60.3% | 15.4% | 43.8% | 25.6% | 22.6%
